Assay results as given in the supplement of paper PMC8387472.
Structures can show the parent of a compound that is named as a salt. ± gives the standard deviation of the averaged measurements.

What follows are compounds tested on mESC LDLR-Dup GFP reporter (SpCas9 MH-deletion repair) (assay: fraction of GFP+ cells relative to DMSO control (fold change); higher = more MH-deletion repair to in-frame LDLR (or more editing)). Conditions: 2 µM; 7 days post-transfection.

SMILES	fraction of GFP+ cells
Cc1cccc(CC(=O)N2CCc3c2ccc(-c2cn(C)c4ncnc(N)c24)c3F)n1	0.925 ± 0.19
C[C@@H](N)c1ccc(C(=O)Nc2ccnc3[nH]ccc23)cc1	1.54 ± 0.27
O=C(COc1cccc2c(=O)[nH]ccc12)c1ccccc1	0.936 ± 0.095
CCc1c2c(nc3ccc(OC(=O)N4CCC(N5CCCCC5)CC4)cc13)-c1cc3c(c(=O)n1C2)COC(=O)[C@]3(O)CC [Irinotecan HCl Trihydrate]	0.463 ± 0.066
O=C(c1cccc(Cl)c1F)N1CCN(Cc2cccc(Nc3nccs3)n2)CC1	1.25 ± 0.38
CC1CCc2cc(F)cc3c(=O)c(C(=O)O)cn1c23 (stereo not drawn) [Flumequine]	0.977 ± 0.12
Nc1nc2[nH]cc(CCc3ccc(C(=O)N[C@@H](CCC(=O)O)C(=O)O)cc3)c2c(=O)[nH]1 [Pemetrexed]	1.53 ± 0.08
CNc1ccc([N+](=O)[O-])c(Nc2ccc3[nH]ncc3c2)n1	2.16 ± 0.36
NC(=O)c1ccc2nc(-c3ccc(Oc4ccc(Cl)cc4)cc3)[nH]c2c1 [Chk 2 inhibitor II (BML-277)]	0.961 ± 0.26
C[C@H](NC(=O)CCc1nc2ccccc2c(=O)[nH]1)c1ccccc1	0.781 ± 0.051
CCN1CCN(CC(=O)Nc2ccc(-c3cccc4c(=O)cc(N5CCOCC5)oc34)c3sc4ccccc4c23)CC1	1.08 ± 0.16
Cc1ccc(C(=O)NCCCCCC(=O)Nc2ccccc2N)cc1	1.26 ± 0.13
CC(C)(C#N)c1ccc(N2C(=O)OCc3cnc4ccc(-c5cnc6ccccc6c5)cc4c32)cc1	1.01 ± 0.45
CN(Cc1cnc2nc(N)nc(N)c2n1)c1ccc(C(=O)N[C@@H](CCC(=O)O)C(=O)O)cc1 [Methotrexate]	1.53 ± 0.28
CCn1c(=O)c(-c2ccc(Cl)cc2Cl)cc2cnc(Nc3ccc(N4CCNCC4)c(F)c3)nc21	0.433 ± 0.12
O=C1Cc2c([nH]c3ccc(Br)cc23)-c2ccccc2N1 [Kenpaullone]	1.53 ± 0.057
CC(ONC(=O)c1cc(C(F)(F)F)cc(C(F)(F)F)c1)C(=O)Nc1ccc(Cl)cc1 (stereo not drawn)	0.994 ± 0.12
O=C(O)c1ccc2c(c1)nc(Nc1cccc(Cl)c1)c1ccncc12 [Silmitasertib (CX-4945)]	0.655 ± 0.32
O=c1[nH]c(=O)n(C2CC(O)C(CO)O2)cc1Br (stereo not drawn) [Bromodeoxyuridine (BrdU)]	1.79 ± 0.2

SMILES	fraction of GFP+ cells
CC(=O)O/N=C1\C(=O)N(Cc2cc(Cl)ccc2Cl)c2ccc(Cl)cc21	1.21 ± 0.075
S=c1[nH]cnc2nc[nH]c12 [Mercaptopurine (6-MP)]	2.22 ± 1.1
NC[C@@](O)(c1ccc(Cl)cc1)c1ccc(-c2cn[nH]c2)cc1	1.33 ± 0.93
O=c1c(-c2ccc(O)cc2)coc2cc(O)cc(O)c12 [Genistein]	1.07 ± 0.17
O=C(O)COc1ccc(Br)cc1C=C1SC(=S)N(Cc2cccnc2)C1=O [Skp2 inhibitor C1 (SKPin C1)]	0.783 ± 0.085
CC1=CC(=O)c2ccccc2C1=O [Menadione]	1.27 ± 0.36
O=c1cc(N2CCOCC2)oc2c(-c3ccc4c(c3)OCCO4)csc12	0.48 ± 0.029
CO[C@H]1/C=C/O[C@@]2(C)Oc3c(C)c(O)c4c(O)c(c(/C=N/N5CCN(C6CCCC6)CC5)c(O)c4c3C2=O)NC(=O)/C(C)=C\C=C\[C@H](C)[C@H](O)[C@@H](C)[C@@H](O)[C@@H](C)[C@H](OC(C)=O)[C@@H]1C [Rifapentine]	3.03 ± 0.37
C[C@@H]1CN(CC(=O)Nc2ccc3c(c2)Cc2cccc(-c4cc(=O)cc(N5CCOCC5)o4)c2S3)C[C@H](C)O1	0.516 ± 0.11
O=C1CCc2c(ccc3ccccc23)O1 [Splitomicin]	0.636 ± 0.11
CCCCOc1c(C(=O)c2c(F)cc(C)cc2F)c[nH]c2nncc1-2	1.7 ± 0.11
CC1=C(C(=O)Nc2ccc3[nH]ncc3c2)C(c2ccc(F)cc2)NC(=O)N1 (stereo not drawn)	1.53 ± 0.42
COc1ccccc1-c1cc(Nc2cccc(CS(N)(=O)=O)c2)ncn1	1.17 ± 0.072
S=c1nc[nH]c2nc[nH]c12 [6-Mercaptopurine (6-MP) Monohydrate]	1.21 ± 0.061
CCn1cc(C(=O)O)c(=O)c2cc(F)c(N3CCNCC3)nc21 [Enoxacin]	1.04 ± 0.096
CN1CCN(c2ccc(Nc3ncc4cc(C#N)c(=O)n(C5CCCC5)c4n3)cc2)CC1	0.705 ± 0.077
NC(=O)NO [Hydroxyurea]	0.829 ± 0.24
Nc1ncnc2c1c(-c1cnc3[nH]ccc3c1)nn2C1CCCC1	0.289 ± 0.034
Cc1cc(C)nc(SCC(=O)Nc2ncc(Cc3cccc4ccccc34)s2)n1	1.15 ± 0.61
